# Source: PubChem
# This excerpt belongs to a sample that is enriched for hits.
# Pf Dd2 inh: blocks in vitro growth of P. falciparum Dd2; 4.3% of 120,000 active; AID 1347417; Potency, µM (highest dose often 28.9 µM), without a hit: top-dose activity, negative = inhibition, hits mostly inhibitors; P. falciparum Dd2 growth, SYBR Green, 72 h; active = well fitted inhibition curve with a large enough effect;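 note: plate controls were DMSO vehicle for no effect and reference drug for full effect; nearly all actives have a fitted effect of over 65% in size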
#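 Infected erythrocytes (Dd2, 0.3% parasitemia, 2.5% hematocrit final) are added to compound in RPMI-1640/Albumax II medium, grown 72 h at 37C in low oxygen, then lysed with saponin/Triton-X containing SYBR Green and read by fluorescence.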
# Numbers without * were called inactive; i = inactive; [ ] = another dose, or the depositor's remark. Potency is the fitted concentration of half-maximal effect.
SMILES,Pf Dd2 inh
Cc1nnc([C@@H]2CC(F)(F)CN2C(=O)c2n[nH]c3ccccc23)o1,-2.0%
CN(C)CCN(C)[C@@H]1[C@H](O)[C@H](CO)O[C@@H]1CNC(=O)c1cccc(F)c1,-3.3%
O=C(NC1CC(=O)N(Cc2ccccc2C(F)(F)F)C1)c1cscn1 (stereo not given),-18.2%
CN1CCCCCCN(Cc2cccnc2)[C@H]2CCC[C@H]2C1=O,-23.1%
Cn1nccc1C(=O)NCC1CCCCC(=O)N1 (stereo not given),i
COc1ccccc1CN1C(=O)O[C@@H]2CN(c3nc(C)cc(C)n3)C[C@@H]21,-3.2%
c1cn(-c2ccc(-c3nccn3C[C@@H]3CCCO3)cc2)cn1,-10.2%
Cc1nc(-c2ccc(N(C)C)cc2)cc([C@H]2CN3CC[C@H]2C[C@@H]3COC(=O)NC(C)C)n1,-4.0%
CCN(CC)S(=O)(=O)c1ccc(NC(=O)c2cc3ccc4cccnc4c3[nH]2)cc1,11.2µM*
Cc1ccc(C#N)c(N2CCCC(c3n[nH]c(=O)n3-c3ccccc3)C2)n1 (stereo not given),-12.5%
C[S+](=O)([O-])c1ccc(-c2nc(C(=O)NCCc3ccc(Cl)cc3)n3ccncc23)cc1,8.91µM*
O=C1NCCCCCN(S(=O)(=O)c2cccc(F)c2)[C@H]2CCCC[C@@H]12,14.1%
Cc1ccc(NC(=O)C2CCN(C(=O)c3ncn4c3COC(c3ccc(F)cc3)C4)CC2)c(F)c1 (stereo not given),i
O=C(NCc1ccccc1Cl)[C@@H]1CNC[C@H]1COc1cccnc1,-7.0%
COc1ccc(NC(=O)c2ccc3c(c2)N(Cc2cccc(Cl)c2)C(=O)c2ccccc2S3=O)cc1Cl (stereo not given),3.16µM*
Cc1ccc2ncc(S(=O)(=O)c3ccccc3)c(N3CCCCC3C)c2c1 (stereo not given),10µM*
O=C(C1CCCC1)N1CC2(CCCN(Cc3c[nH]c4ccccc34)C2)Cc2ccccc21 (stereo not given),7.08µM*
CCOC(=O)N1CCN(C(=O)c2ccc3c(c2)N(Cc2cccc(Cl)c2)C(=O)c2ccccc2S3=O)CC1 (stereo not given),-10.8%
COc1ccc(C)cc1NC(=O)[C@H]1CCC[C@H]1NC(=O)c1cnc(C)cn1,-3.9%
Cc1ccc(Cn2cc(-c3ccncc3)cc2C(=O)N2CCN(C)CC2)cc1,6.31µM*
Cc1nc(-c2cccs2)cc([C@H]2CN3CC[C@H]2C[C@@H]3CNC(=O)CSCC(=O)O)n1,-4.0%
CNC(=O)[C@@H]1C[C@H](Oc2ccccc2)CN1C(=O)c1cnccn1,1.9%
COc1cc(Cl)c(C)cc1NC(=O)CN1C(=O)C(c2ccccc2)=NC12CCCC2,11.2µM*
CCC(CC)NC(=O)C1(CCO)CC12CCOCC2 (stereo not given),4.0%
CS(=O)(=O)N1CC2(CCN(CC3CC3)C2)Cc2ccccc21 (stereo not given),-13.2%
SMILES,Pf Dd2 inh
Cc1ccc(NC(=O)CCC2CCN(C(=O)c3ccccc3F)CC2)cc1,i
CN(C)CCNC(=O)c1c(OCC2CC2)cc(=O)n2c1CCOCC2,-12.2%
CCc1ccc(C(=O)c2cnc3ccc(F)cc3c2S(=O)(=O)c2ccccc2)cc1,11.2µM*
CSc1nc(NCCOC(C)=O)c(C#N)c(-c2ccc(C(C)(C)C)cc2)n1,10µM*
Cc1c(C)n(Cc2ccccc2)c2ccc(C(=O)N3CCN(c4ccc(F)cc4)CC3)cc12,15.9%
COCC(=O)Nc1ccc(-c2c(-c3ccccc3OC)nn(-c3ccc(C)cc3)c2OC(C)=O)cc1,-9.8%
COc1ccc(OC)c(-c2cnc3[nH]cc(CC(=O)NCc4cccnc4)c3c2)c1,i
CC(Cn1cccn1)C(=O)N1CCC2(CC1)Nc1ccccc1NC2=O (stereo not given),-2.5%
Cc1ccc(CNC(=O)CCC[C@@H]2[C@H]3CCCN4CCC[C@@H](CN2Cc2ccccc2)[C@@H]34)o1,3.55µM*
Cn1cccc1C(=O)N[C@H]1C[C@H]2C(=O)Nc3cc(Cl)ccc3C(=O)N2C1,-21.1%[44.1 µM]
O=C(NCCc1ccc(Cl)cc1)C1CCc2nnc(C3CCN(C(=O)Nc4ccc(Cl)cc4)CC3)n21 (stereo not given),-29.5%
O=C(Cc1ccccc1)NCc1nnc2n1C(C(=O)O)CC2 (stereo not given),11.4%
COc1cccc([S+](=O)([O-])N2CCCC3(CC(c4cccnc4)=NO3)C2)c1 (stereo not given),4.9%
O=C(c1c(OCC2CC2)cc(=O)n2c1CCCCC2)N1CCN(c2ccccn2)CC1,8.8%
Cc1ncsc1CN1CCCN(S(C)(=O)=O)C(c2ccccc2)CC(=O)NCC1 (stereo not given),0.0%
CC(C)NC(=O)C[C@@H]1C[C@H]2O[C@H](CNC3CCCC3)[C@@H](O)[C@H]2O1,-7.7%[44.1 µM]
CC(=O)NC1CCN(C(=O)N2CC3CC(C2)[C@H]2CCCC(=O)N2C3)CC1 (stereo not given in full),7.9%
C=C[C@H]1CN2CC[C@H]1C[C@@H]2CNCc1ccc(N(C)C)cc1,i
Cc1cc2cc(-c3c(C)noc3C)nc(N3CCCC3)c2o1,-12.3%[44.1 µM]
Cn1nc(-c2ccc3ccccc3c2)cc1[C@H]1CN2CC[C@H]1C[C@@H]2COC(=O)Nc1cccc(C(F)(F)F)c1,21.0%
Cn1nc(C(=O)Nc2ccc3c(c2)C(=O)N2CCC[C@H]2C(=O)N3)c2ccccc21,-15.6%
Cc1ccc(O[C@H]2CCOC[C@H]2NC(=O)C2(Cn3ccnc3)CC2)cn1,-11.8%
Cn1cc(-c2cnc3[nH]cc(CC(=O)Nc4ccc(N5CCOCC5)cc4)c3c2)cn1,44.7%[44.1 µM]
C=CCNC(=O)N1CCC(O)(c2csc(CN3CCN(c4ccccn4)CC3)n2)CC1,1.5%
COc1ccc(C(=O)N2[C@H]3CC[C@@H]2c2cnc(-c4ccc(F)cc4)nc2C3)cc1F,i
SMILES,Pf Dd2 inh
O=C(NC(=O)c1ccccc1)Nc1ccc(-c2cc(C(F)(F)F)nn2-c2ccccc2)cc1,i
Cc1cc(/C=C(\C#N)C(=O)Nc2ccccc2)c(C)n1-c1ccc(F)cc1,-14.6%
COc1ccc(CC(=O)N2Cc3ccccc3CC23CCCN(C(=O)CN)C3)cc1 (stereo not given),-20.5%
CN(Cc1cnccn1)C(=O)CC(c1ccccc1)c1ccccc1Cl (stereo not given),-10.0%
COCCN(Cc1nc(-c2cc3c(cc2Cl)OCO3)oc1C)C(C)C,-17.4%
CCOCCn1c(=O)[nH]c2cc(C(=O)NCc3sc(C)nc3C)ccc21,-13.6%
O=C(Cc1c[nH]c2ncc(-c3cccnc3)cc12)Nc1ccc(C(F)(F)F)cc1,-24.8%[44.1 µM]
O=C(N[C@@H]1COCC[C@@H]1OCc1ccccc1)c1nc2ncccc2[nH]1,-10.2%
Cc1ccc(C2=Nc3ccccc3N(CC(=O)Nc3cccc(F)c3)C(=O)C2)cc1C,8.91µM*
O=C(N[C@@H](Cn1cc(Br)c(=O)[nH]c1=O)C(=O)O)C1CCC1,15.8%[44.1 µM]
Cc1ccc(CNC(=O)CC2CCOCC2)cc1,57.5%
Cc1cc(C)n(-c2cccc(CN(C)C(=O)C3CCC(=O)N(Cc4ccccn4)C3)c2)n1 (stereo not given),10.9%
COc1cc2c(cc1OCc1ccccc1)NC(=O)C21CCN(Cc2ccncc2)CC1,12.6µM*
OCC1(CNCc2cccnc2)C[C@@H](O)[C@@H](O)C1 (stereo not given in full),-4.4%[44.1 µM]
CN1C(=O)C(c2ccccc2)CC12CCN(C(=O)c1ccoc1)CC2 (stereo not given),-13.6%
C[S+](=O)([O-])Nc1cccc(Nc2cnc3ccc(-c4cccc(CO)c4)nn23)c1,-2.4%[44.1 µM]
CC(=O)N1CCCC(c2nc(-c3ccc4nc[nH]c4c3)no2)C1 (stereo not given),13.9%
CCN(CC)c1cc(C)c2cc(NC(=O)/C=C/c3ccccc3Cl)ccc2n1,10µM*
CN(Cc1ccccc1)Cc1ccccc1OCC(O)CN1CCCCC1 (stereo not given),0.794µM*
